Reference: article PMC4336329 (PLoS ONE, 2015)
Screen size: about 310,000 compounds; about 14,000 (4.5%) showed an effect of 50% or more. The effect is printed as a negative number. Only a selection was taken, and strong results are over-represented in it overall.

Target: human ether-à-go-go-related gene (hERG) potassium channel (human, UniProt Q12809)
Test: primary screen, population patch clamp on CHO cells stably expressing hERG; higher = less effect of the substance
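Also: peak tail current of the secondary pulse compared with the same well before compound.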

Chain of human ether-à-go-go-related gene (hERG) potassium channel (Q12809 whole entry, looked up): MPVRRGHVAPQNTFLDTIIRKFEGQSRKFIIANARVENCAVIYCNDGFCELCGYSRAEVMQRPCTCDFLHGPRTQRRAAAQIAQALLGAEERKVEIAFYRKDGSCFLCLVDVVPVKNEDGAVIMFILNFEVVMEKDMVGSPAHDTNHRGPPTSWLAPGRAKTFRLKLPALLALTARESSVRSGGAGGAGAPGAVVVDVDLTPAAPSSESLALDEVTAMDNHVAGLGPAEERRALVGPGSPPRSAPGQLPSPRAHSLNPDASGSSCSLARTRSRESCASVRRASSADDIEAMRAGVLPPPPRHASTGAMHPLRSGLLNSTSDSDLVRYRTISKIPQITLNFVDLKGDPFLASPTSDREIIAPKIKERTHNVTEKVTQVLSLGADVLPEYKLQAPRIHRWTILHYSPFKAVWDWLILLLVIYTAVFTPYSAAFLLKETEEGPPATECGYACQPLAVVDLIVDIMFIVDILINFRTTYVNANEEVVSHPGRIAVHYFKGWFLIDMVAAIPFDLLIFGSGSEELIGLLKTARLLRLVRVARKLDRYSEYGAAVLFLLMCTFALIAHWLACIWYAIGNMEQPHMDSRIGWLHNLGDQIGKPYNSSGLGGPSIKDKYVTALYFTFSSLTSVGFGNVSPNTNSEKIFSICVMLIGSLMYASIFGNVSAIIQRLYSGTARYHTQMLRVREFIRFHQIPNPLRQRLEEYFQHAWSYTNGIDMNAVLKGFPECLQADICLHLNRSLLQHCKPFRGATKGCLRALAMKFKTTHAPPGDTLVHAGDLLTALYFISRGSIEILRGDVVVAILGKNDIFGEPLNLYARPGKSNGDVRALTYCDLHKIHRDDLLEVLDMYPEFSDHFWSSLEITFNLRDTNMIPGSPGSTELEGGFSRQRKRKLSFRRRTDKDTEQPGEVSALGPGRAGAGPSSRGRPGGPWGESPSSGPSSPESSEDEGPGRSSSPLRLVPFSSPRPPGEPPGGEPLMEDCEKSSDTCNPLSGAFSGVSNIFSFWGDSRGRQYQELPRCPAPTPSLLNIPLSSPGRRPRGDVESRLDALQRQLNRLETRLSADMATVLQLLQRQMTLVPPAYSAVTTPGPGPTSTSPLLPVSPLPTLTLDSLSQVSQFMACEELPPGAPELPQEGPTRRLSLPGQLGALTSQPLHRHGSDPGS

Structure (SMILES)	hERG current change (%, negative = inhibition) at 10uM [%]
CCOC(=O)c1ccc(COC(=O)CNC(=O)CNC(=O)Cc2ccccc2)cc1	-57.2
COc1ccc(CC(=O)NCC2CCCN(Cc3ccccc3Cl)C2)cc1 (centres unmarked)	4.3
CC(=O)Nc1ccc(NS(=O)(=O)c2cc(Cl)ccc2Cl)cc1	-14.8
O=C(NCCN1CCOCC1)c1ccc(Cl)cc1	16
O=[N+]([O-])c1ccc(N2CCN(c3ccc(F)cc3)CC2)cc1	-17.9
Cc1ccc(C(=O)C(C)OC(=O)CCN=C2NS(=O)(=O)c3ccccc32)cc1 (centres unmarked)	6.4
CC(Oc1ccc2c(-c3ccccc3)cc(=O)oc2c1)C(=O)N[C@H](Cc1c[nH]c2ccccc12)C(=O)O (some centres unmarked)	7.48
COC(=O)C1=C(C(=O)OC)[N+]2=C3N(C(=O)NC2(C)C)[C@H](CO)C[C@@]32c3ccccc3N(Cc3ccccc3)[C@@H]12	-11.2
CN1CCN(c2cc(N3CCc4ccccc4C3)c(F)cc2[N+](=O)[O-])CC1	-44.2
CN1CCN(C(=O)/C(=C/c2ccc(N(C)C)cc2)NC(=O)c2ccccc2)CC1	-17.5
Cc1ccc(NC(=O)/C=C\C(=O)NCC(=O)O)cc1	0.434
COc1cc(/C=C/C(=O)N2CCN(CC(O)COc3ccccc3)CC2)cc(OC)c1OC.Cl (centres unmarked)	-8.44
Cc1nc2ccccc2nc1CSc1nncs1	5.39
Cc1ccc(Nc2nc(N)nc(CN3CCN(c4ccccc4)CC3)n2)cc1Cl	-66.4
O=C(Nc1ccc(-n2cnnn2)cc1)C(c1ccccc1)c1ccccc1	8.56
O=C(COCC(=O)N/N=C/c1ccccc1F)N/N=C/c1ccccc1F	-54.8
C=CCn1c(COc2ccc(OC)cc2)nnc1SCn1nnc2ccccc2c1=O	-27.1
O=C(/C=C/c1ccco1)N1CCN(c2ccccc2)CC1	-1.71
CCOc1ccc(C(=O)C[n+]2ccc(C(=O)NCCO)cc2)cc1.[Br-]	18.3
COCCN(C(=O)CSc1nnc(-c2ccccc2C)n1C)c1c(N)n(Cc2ccccc2)c(=O)[nH]c1=O	38.4
CN(C)c1ccc(C(=O)c2ccc(N(C)C)c(N)c2)cc1N	-3.79
CCCCNC(=O)c1ccc(CS(=O)(=O)c2cccc(C(F)(F)F)c2)o1	-53.5
C=CCSC(CC)(CC)C(N)=O	3.1
